Screen size: about 5,500 compounds; about 2,000 (36%) were called active. About 18% were inconclusive and are not listed. No stated cut-off is given here; in the data, active means normalized growth mostly below about 0.91 (no sharp cut-off); inconclusive means no clear call, values can overlap the other calls; inactive means mostly above about 0.92. The list shows a part of the results.
Assay: chemical genetic growth profiling, strain panel (AID 1159580);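 further: tested at 20 µM; growth read once vehicle control cultures reached saturation at 30 °C; 1 = growth at the plate median or of vehicle wells; lower values mean less growth of the strain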
Conditions: S. cerevisiae deletion strains, growth OD

Measured: normalized growth

CCCCCCCCCCCCC/C=C/[C@@H](O)[C@@H](N)CO
active: locus YAL013W, strain DEP1, active compounds read low 0.877 | locus YCL061C, strain MRC1 (second series), active compounds read low 0.925 | locus YDR150W, strain NUM1, active compounds read low 0.848 | locus YGR229C, strain SMI1, active compounds read low 0.172 | locus YJR075W, strain HOC1, active compounds read low 0.644 | locus YNL175C, strain NOP13, active compounds read low 1.19 [resistant] | locus YPL055C, strain LGE1, active compounds read low 0.757 | locus YPL241C, strain CIN2, active compounds read low 0.926
inactive: locus YAL040C, strain CLN3, active compounds read low 0.984 | locus YDR363W, strain ESC2, active compounds read low 0.929 | locus YER002W, strain NOP16, active compounds read low 1.02 | locus YGR078C, strain PAC10, active compounds read low 1.01 | locus YMR307W, strain GAS1, active compounds read low 1.02 | locus YNL153C, strain GIM3, active compounds read low 0.844 | locus YNL197C, strain WHI3, active compounds read low 1.1 | locus YNL224C, strain SQS1, active compounds read low 1.06 | locus YOR083W, strain WHI5 (second series), active compounds read low 1.11

C[C@@H](N)CO
inactive: locus YAL021C, strain ccr4, active compounds read low 0.998 | locus YAL026C, strain drs2, active compounds read low 0.992 | locus YAL030W, strain snc1, active compounds read low 0.985 | locus YBL061C, strain skt5, active compounds read low 0.994 | locus YBR009C, strain hhf1, active compounds read low 1.01 | locus YBR023C, strain chs3, active compounds read low 0.987 | locus YBR171W, strain sec66, active compounds read low 0.967 | locus YBR231C, strain swc5, active compounds read low 0.991 | locus YBR279W, strain paf1, active compounds read low 0.987 | locus YCL011C, strain gbp2, active compounds read low 0.997 | locus YCL016C, strain dcc1, active compounds read low 0.991 | locus YCL069W, strain vba3, active compounds read low 0.988 | locus YCR088W, strain abp1, active compounds read low 0.993 | locus YDL005C, strain med2, active compounds read low 0.961 | locus YDL040C, strain nat1, active compounds read low 0.976 | locus YDR001C, strain nth1, active compounds read low 0.983 | locus YDR069C, strain doa4, active compounds read low 0.967 | locus YDR137W, strain rgp1, active compounds read low 0.979 | locus YDR159W, strain sac3, active compounds read low 0.972 | locus YDR195W, strain ref2 0.954 | locus YDR297W, strain sur2, active compounds read low 1 | locus YDR334W, strain swr1, active compounds read low 0.989 | locus YDR335W, strain msn5, active compounds read low 0.995 | locus YDR392W, strain spt3, active compounds read low 0.979 | locus YEL003W, strain gim4, active compounds read low 0.997 | locus YEL037C, strain rad23, active compounds read low 1 | locus YEL061C, strain CIN8 (second series), active compounds read low 1.01 | locus YER015W, strain faa2, active compounds read low 0.989 | locus YER016W, strain bim1, active compounds read low 0.996 | locus YER111C, strain swi4, active compounds read low 0.973 | locus YER155C, strain BEM2 (second series), active compounds read low 0.984 | locus YFR010W, strain ubp6, active compounds read low 1 | locus YGL167C, strain pmr1, active compounds read low 0.984 | locus YGL173C, strain kem1, active compounds read low 1 | locus YGL227W, strain vid30, active compounds read low 0.973 | locus YGL240W, strain doc1, active compounds read low 1.01 | locus YGL253W, strain hxk2, active compounds read low 0.989 | locus YHR013C, strain ard1, active compounds read low 1 | locus YHR027C, strain rpn1, active compounds read low 0.995 | locus YHR030C, strain SLT2, active compounds read low 0.984 | locus YHR079C, strain IRE1, active compounds read low 0.974 | locus YHR142W, strain chs7, active compounds read low 0.98 | locus YJL092W, strain hpr5, active compounds read low 0.996 | locus YJL095W, strain BCK1 (second series), active compounds read low 0.996 | locus YJL095W, strain BCK1, active compounds read low 0.975 | locus YJL115W, strain asf1, active compounds read low 1 | locus YJL129C, strain trk1, active compounds read low 0.989 | locus YJL154C, strain vps35, active compounds read low 0.996 | locus YJL164C, strain tpk1, active compounds read low 1.01 | locus YJL166W, strain qcr8, active compounds read low 1 | locus YJL187C, strain SWE1, active compounds read low 0.988 | locus YJR066W, strain TOR1, active compounds read low 0.914 | locus YKL160W, strain elf1, active compounds read low 0.968 | locus YKR026C, strain gcn3, active compounds read low 0.995 | locus YKR091W, strain srl3, active compounds read low 0.977 | locus YLL001W, strain dnm1, active compounds read low 0.986 | locus YLL026W, active compounds read low 0.994 | locus YLL041C, strain sdh2, active compounds read low 0.997 | locus YLR027C, strain aat2, active compounds read low 0.999 | locus YLR113W, strain HOG1, active compounds read low 1.02 | locus YLR221C, strain rsa3, active compounds read low 1.01 | locus YLR258W, strain gsy2, active compounds read low 0.995 | locus YLR262C, strain YPT6 (second series), active compounds read low 0.973 | locus YLR320W, strain mms22, active compounds read low 1.01 | locus YLR342W, strain FKS1, active compounds read low 0.987 | locus YLR357W, strain rsc2, active compounds read low 0.954 | locus YLR370C, strain arc18, active compounds read low 0.996 | locus YLR384C, strain iki3, active compounds read low 1.01 | locus YML120C, strain ndi1, active compounds read low 0.983 | locus YMR058W, strain fet3, active compounds read low 1.02 | locus YMR125W, strain sto1, active compounds read low 0.947 | locus YMR129W, active compounds read low 0.994 | locus YMR205C, strain PFK2, active compounds read low 1.01 | locus YMR231W, strain pep5, active compounds read low 0.984 | locus YNL071W, strain lat1, active compounds read low 1.01 | locus YNL183C, strain NPR1, active compounds read low 0.901 | locus YNL209W, strain ssb2, active compounds read low 0.974 | locus YNL248C, strain rpa49, active compounds read low 0.942 | locus YNL322C, strain KRE1 (second series), active compounds read low 0.973 | locus YNR049C, strain mso1, active compounds read low 0.981 | locus YOR001W, strain rrp6, active compounds read low 1.01 | locus YOR070C, strain gyp1, active compounds read low 0.986 | locus YOR080W, strain dia2, active compounds read low 0.969 | locus YOR083W, strain WHI5, active compounds read low 0.94 | locus YOR106W, strain vam3, active compounds read low 0.964 | locus YOR231W, strain MKK1, active compounds read low 0.974 | locus YOR265W, strain rbl2, active compounds read low 0.992 | locus YOR270C, strain vph1, active compounds read low 0.976 | locus YOR290C, strain snf2, active compounds read low 0.984 | locus YPL051W, strain arl3, active compounds read low 0.99 | locus YPL078C, strain atp4, active compounds read low 0.976 | locus YPL106C, strain sse1, active compounds read low 0.973 | locus YPL240C, strain hsp82, active compounds read low 0.995 | locus YPL256C, strain CLN2, active compounds read low 0.988

— PubChem BioAssay AID1159580 (chemical genetic matrix, 2015)
